# Assay outcomes: PubChem BioAssay, several laboratories
# A selection: hits, their analogues and other compounds. The true share with any hit is near 27%.
# sEH act: soluble epoxide hydrolase activators, primary screen, biochemical, human sEH; Bifunctional epoxide hydrolase 2 (Homo sapiens), P34913; purified human sEH enzymatic activity, activator screen; activation, % at 2 µM; 91,000 tested, 0.04% active; AID 717, 2007; in the data active means activation above about 37%
# CYP2C19 activ: human CYP2C19 activators, primary screen, biochemical, luminescence; 96,000 tested, under 10 active; AID 1025, 2008; activation factor at 5 µM; recombinant CYP2C19, luciferin-H EGE luminescence; stronger effect = higher value; 0 = fully inhibited enzyme, 1 = untreated enzyme;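 active means activation factor of at least 2 at 5 µM in the primary screen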;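 further: 0 = wells with 2.5 mM tranylcypromine and 1 = vehicle-only wells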
# Target sequence (P33261 whole entry, looked up): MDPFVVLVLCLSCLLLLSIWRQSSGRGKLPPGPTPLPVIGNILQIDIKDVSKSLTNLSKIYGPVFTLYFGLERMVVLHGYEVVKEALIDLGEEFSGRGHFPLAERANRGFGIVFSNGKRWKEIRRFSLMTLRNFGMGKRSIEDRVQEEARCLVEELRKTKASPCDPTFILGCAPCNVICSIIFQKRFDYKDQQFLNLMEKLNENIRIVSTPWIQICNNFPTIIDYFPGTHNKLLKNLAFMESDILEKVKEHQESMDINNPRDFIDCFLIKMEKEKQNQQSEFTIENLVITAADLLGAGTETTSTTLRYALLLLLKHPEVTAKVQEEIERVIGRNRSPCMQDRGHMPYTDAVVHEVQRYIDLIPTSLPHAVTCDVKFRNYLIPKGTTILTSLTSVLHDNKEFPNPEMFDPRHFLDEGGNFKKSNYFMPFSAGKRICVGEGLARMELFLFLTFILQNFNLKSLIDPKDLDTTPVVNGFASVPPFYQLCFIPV
# sEH inh: soluble epoxide hydrolase inhibitors, primary screen, biochemical, human sEH | inhibition, % at 2 µM | recombinant human sEH enzymatic activity assay | Bifunctional epoxide hydrolase 2 (Homo sapiens), P34913 | 91,000 tested, 0.34% active; in the data active means inhibition above about 80%
# CYP2C9 activ: human CYP2C9 activators, primary screen, biochemical, luminescence. AID 1024, 2008. recombinant CYP2C9, luciferin-H conversion; stronger effect = higher value; factor 1 = untreated enzyme, 0 = blocked. activation factor at 5 µM. Cytochrome P450 2C9 (Homo sapiens), P11712. 96,000 tested, 1.4% active;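 active means activation factor of 2 or more for CYP2C9 at a 5 µM dose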;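 further: 0 = sulfaphenazole-blocked wells and 1 = vehicle-only wells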
# CYP2C19 inh: blockers of cytochrome P450 2C19 activity – biochemical, luminescence, ADME assay, primary screen; inhibition, % at 5 µM; 96,000 tested, 21% active; P33261; CYP2C19 Supersomes, luciferin-H EGE luminescence, 30 min;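 active means CYP2C19 inhibition above a set limit at 5 µM in the primary screen, cut at about 50% in these data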;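 further: plate controls were negative control wells for no effect and 2.5 mM tranylcypromine positive control for full effect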
# CYP2C9 inhib: blockers of cytochrome P450 2C9 activity – biochemical, luminescence, ADME assay, primary screen | P11712 | 96,000 tested, 20% active | inhibition, % at 5 µM | CYP2C9 Supersomes, luciferin-H conversion;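 active means blocking of liver enzyme CYP2C9 beyond about 50% at 5 µM, limit read from the data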
# An asterisk follows results filed as active; x = no result given.
SMILES,sEH act,CYP2C19 activ,sEH inh,CYP2C9 activ,CYP2C19 inh,CYP2C9 inhib
O=S(=O)(NC1CCN(Cc2ccccc2)CC1)c1cccc2cccnc12,8.1,0.9,-8.7,1.5,11.3,-54.1
Cc1noc(C)c1COc1ccc(C(=O)OCC(=O)c2ccc3c(c2)OCCO3)cc1,-18.7,1.2,18.1,1.1,-18.5,-8.2
CCOC(=O)N1CC=C2C(C#N)=C(N)C(C#N)(C#N)[C@H](c3ccc(OC(C)C)c(OCC)c3)[C@H]2C1,-0.7,0.6,0.9,0.3,39.3,74.5*
Cc1nn(Cc2cccc(C(=O)NCC(C)C)c2)c(C)c1Br,-34.5,x,37.6,x,x,x
CCCSC1=C(C#N)C(c2cccs2)C(C(=O)Nc2ccccc2)=C(C)N1 (stereo unspecified),1.6,x,3.3,x,x,x
c1ccc(Cc2nnc3sc(-c4ccco4)nn23)cc1,-4.0,0.1,3.1,0.6,90.9*,42.8
COCc1[nH]nc2c1C(c1ccc(OC)cc1)C(C#N)=C(N)O2 (stereo unspecified),-10.6,0.7,10.2,0.6,30.7,37.1
COC(=O)C(Cc1ccc(O)cc1)NC(=O)c1ccccc1OC (stereo unspecified),x,0.5,x,2.3*,52.7*,-127.8
COCCNS(=O)(=O)c1ccc(-c2ccc(C)cc2)cc1,2.4,0.3,-0.5,0.1,73.8*,92.6*
CSc1nc(-c2ccccc2)c(-c2ccccc2)[nH]1,28.3,1.1,-26.8,1.1,-14.8,-13.6
COC(=O)CSc1n[nH]c(-c2cccnc2)n1,1.6,1.1,-4.6,1.1,-13.6,-10.6
Cc1ccsc1C(=O)NC(C)c1ccc2c(c1)OCO2 (stereo unspecified),-9.1,x,11.3,x,x,x
COC(=O)CN1C(=O)C(O)(CC(=O)c2ccc(C)cc2)c2ccccc21 (stereo unspecified),x,0.4,x,0.7,62.3*,32.5
N#Cc1nc(-c2ccccc2F)oc1NCc1cccc2c1OCO2,18.6,0.9,-20.5,0.1,10.8,86.0*
O=C(CSc1nnc(-c2ccccc2)n1Cc1ccccc1)NC1CC1,14.3,0.8,-16.4,0.6,24.1,36.3
Cn1c(=O)oc2cc(S(=O)(=O)N3CCCc4ccccc43)ccc21,5.8,0.7,-6.7,1.2,29.0,-19.8
CC(C)(C)Cc1nc(-c2ccc(Cl)cc2)no1,22.7,1.1,-26.3,1.1,-10.9,-10.6
O=C1c2cccc3c(N4CCCCC4)ccc(c23)C(=O)N1CCO,0.1,0.7,2.2,0.6,27.2,43.2
CCCN1C2CCCC1CC(NC(=S)Nc1cc(C)ccc1C)C2 (stereo unspecified),8.1,x,-9.1,x,x,x
Fc1ccc(NCc2nnc(SCc3nnc(-c4ccccc4)o3)n2Cc2ccccc2)cc1,10.0,0.2,-9.9,0.3,78.6*,68.5*
CN1CC2=Cc3ccccc3OC23Oc2ccccc2C=C3C1,0.1,0.5,-2.0,0.4,54.3*,57.6*
O=C(COC(=O)c1ccccc1)Nc1ccccc1N1CCOCC1,-5.5,x,6.8,x,x,x
c1ccc2sc(SCc3ccc(-c4nnco4)cc3)nc2c1,10.7,0.2,-10.8,0.8,79.1*,15.3
Cc1ccc(S(=O)(=O)N2CCN(S(=O)(=O)c3ccc4c(c3)OCCO4)CC2)cc1,25.5,1.1,-29.2,1.1,-13.8,-9.8
Cc1csc(NC(=O)CSc2nc(C)cs2)n1,11.1,0.4,-9.5,0.9,57.8*,13.5
COc1cccc(NC(=O)c2ccncc2)c1,0.3,0.6,0.9,1,35.8,2.6
CCn1nnnc1SCC(=O)N1CCCc2ccccc21,14.0,x,-7.8,x,x,x
COc1cc(C(=O)N2CCN(S(=O)(=O)c3ccc(C)cc3)CC2)ccc1OCc1c(C)noc1C,x,0.3,x,0.4,70.1*,55.5*
CCOC(=O)c1cnc(SC2CCc3ccccc3C2=O)nc1N (stereo unspecified),-11.9,0.2,11.4,1.3,80.8*,-29.1
Oc1ccc(/C=N/Nc2nccnc2Cl)c(O)c1,-6.2,0.6,6.9,0.5,43.3,52.3*
